Compounds with a hit are over-represented: about 1.6% of the library has one in this group of screens.
Myeloid diff MLP – induction of myeloid progenitor differentiation, primary screen, cell-based, flow cytometry, MLPCN library; calls only at 10 µM; 360,000 compounds, 1% hits; ER-HoxA9 myeloid progenitors, lysozyme-GFP differentiation;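 active = normalized GFP-positive differentiation at or above the plate's own cutoff, the solvent-only control mean plus 3 SD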;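 also: cells exposed to compound for four days before flow analysis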
Vif inh – HIV Vif self-association inhibitors, primary screen, imaging, HEK293T, single point; 340,000 compounds, 0.35% hits; inhibition, % at 7.49 µM; HEK293T cells, Vif self-association by quenched fluorescence, 24 h; in the data active = inhibition above about 50%, passing the limit was not always enough
ABCB6 inh 2 – ABCB6 transporter inhibitors, primary screen, K562-ABCB6 cells, flow cytometry, MLPCN library | K562-ABCB6 porphyrin accumulation, 1 h; active compounds read low | AID 602162, 2011 | fluorescence ratio to DMSO, % at 10 µM | 360,000 compounds, 0.19% hits | ATP-binding cassette sub-family B member 6 (Homo sapiens), Q9NP58;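 active = fluorescence ratio to DMSO below 75%, the collection mean minus 3 SD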;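 also: signal is porphyrin accumulated inside mitochondria; lower ratio means ABCB6 inhibition with less porphyrin fluorescence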
Target sequence (Q9NP58 whole entry, looked up): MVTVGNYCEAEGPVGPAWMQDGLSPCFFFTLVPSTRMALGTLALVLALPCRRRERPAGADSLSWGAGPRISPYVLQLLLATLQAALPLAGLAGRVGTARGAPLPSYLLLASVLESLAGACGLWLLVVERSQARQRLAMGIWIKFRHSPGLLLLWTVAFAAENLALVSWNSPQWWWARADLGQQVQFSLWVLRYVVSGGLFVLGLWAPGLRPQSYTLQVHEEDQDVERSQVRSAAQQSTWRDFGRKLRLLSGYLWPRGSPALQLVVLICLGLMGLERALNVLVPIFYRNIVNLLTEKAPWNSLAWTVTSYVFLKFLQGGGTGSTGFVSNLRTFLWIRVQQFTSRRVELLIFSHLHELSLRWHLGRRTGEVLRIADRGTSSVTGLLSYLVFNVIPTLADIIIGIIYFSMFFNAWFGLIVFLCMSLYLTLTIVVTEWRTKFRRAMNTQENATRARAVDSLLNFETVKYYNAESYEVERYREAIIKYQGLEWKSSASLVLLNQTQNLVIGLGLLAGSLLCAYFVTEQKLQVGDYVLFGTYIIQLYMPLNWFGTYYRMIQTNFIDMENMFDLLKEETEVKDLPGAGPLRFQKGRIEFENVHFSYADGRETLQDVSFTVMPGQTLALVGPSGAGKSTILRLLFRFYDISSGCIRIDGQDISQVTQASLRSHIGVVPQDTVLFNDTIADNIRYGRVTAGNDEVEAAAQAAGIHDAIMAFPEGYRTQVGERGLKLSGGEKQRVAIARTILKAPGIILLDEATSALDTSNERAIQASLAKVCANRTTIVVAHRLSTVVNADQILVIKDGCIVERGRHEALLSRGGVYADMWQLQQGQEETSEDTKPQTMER
RAD54 inh – inhibitors of human RAD54 branch migration, primary screen, biochemical, fluorescence, single point; RAD54 Holliday junction branch migration, FAM/BHQ fluorescence; 360,000 compounds, 0.14% hits; inhibition, % at 10.4 µM; DNA repair and recombination protein RAD54-like (Homo sapiens), Q92698;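 active = mean normalized replicate activity at least 40 and at least half of replicates scoring 40 or more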;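 also: inhibitors cause a drop in the FAM fluorescence signal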
Glyco luc inh – increase of ERlucT glycosylation luciferase signal, primary screen, N-linked glycosylation inhibitor project, D54 ERlucT cells, luminescence, set 2; D54 ERlucT glycosylation luciferase reporter, 24 h; percent of 100 nM tunicamycin response; reporter increase, % at 12.5 µM; 360,000 compounds, 0.23% hits; AID 588692, 2011;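 active = mean luciferase reporter signal, scaled so untreated is 0 and the glycosylation-blocking control 100, at or above a set limit in every replicate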;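 also: luciferase carries N-glycosylation sites so blocking glycosylation raises the light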
Myeloid diff CP1 – inducers of myeloid progenitor differentiation, confirmation, cell-based, GFP/Mac1 flow cytometry, cherry pick 01. shares compounds with Myeloid diff MLP. ER-HoxA9 myeloid progenitors, GFP/Mac1 double-positive flow. calls only. 2,300 compounds, 2% hits;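 active = share of green or green-and-red cells above 9 and 9% in run 1 or 4 and 3% in run 2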
GFP autofluor – counter-screen for myeloid differentiation promoters: compound fluorescence | shares compounds with Myeloid diff MLP | ER-HoxA9 myeloid progenitors, no estrogen, GFP autofluorescence flow cytometry; vehicle wells 0%, positive control 100% | fluorescence response, % (concentration not given with the values) | 2,300 compounds, 7.4% hits;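 active = over 5% cells positive for green fluorescent reporter, or over 2% positive for both it and APC stain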
Calls only; n = inactive; x = not tested or not shown; + = active, no number.

SMILES | Myeloid diff MLP | Vif inh | ABCB6 inh 2 | RAD54 inh | Glyco luc inh | Myeloid diff CP1 | GFP autofluor
C[C@H](CO)N1C[C@H](C)[C@H](CN(C)Cc2ccc(C(F)(F)F)cc2)OCCCC[C@H](C)Oc2ccc(NC(=O)CCCN(C)C)cc2C1=O | x | x | x | n | x | x | x
C=CCOC(=O)C1=C[C@@H](c2coc3ccccc3c2=O)C[C@@H](OCCCCO)O1 | n | n | n | n | n | n | n
CS(=O)(=O)Nc1cccc(NC(=O)C2Cc3c(-c4ccccc4)ccnc3O2)c1 (stereo unspecified) | + | n | n | n | n | n | n
Cc1ccc(CC(=O)N/N=C/c2ccc3c(c2)OCO3)cc1 | n | n | n | x | n | x | x
Cc1ccc(C(=O)Nc2ccc(C(=O)N/N=C/c3ccc(C)o3)cc2)cc1 | + | n | n | n | n | n | n
COc1ccc(S(=O)(=O)N2CCCCN3[C@@H](CO)[C@H](c4ccc(C5=CCCC5)cc4)[C@@H]3C2)cc1 | x | x | x | n | x | x | x
Cc1noc(C)c1S(=O)(=O)Nc1ccc2c(c1)C(=O)N([C@@H](C)CO)C[C@@H](C)[C@@H](CN(C)C(=O)CCC(F)(F)F)OCCCC[C@H](C)O2 | x | x | x | n | x | x | x
O=C(Cc1cn2ccsc2n1)NCCc1ccc(F)cc1 | n | n | n | n | n | n | n
O=C(NCc1ccccn1)[C@@H]1CCCN1C(=O)[C@@H]1CCCN1C(=O)c1cccc(Cl)c1 | n | x | n | x | x | n | n
CN(C)CCCNc1nc2cc(-c3cncnc3)sc2c(=O)n1C | n | n | n | n | n | x | x
O=C1NC(=O)c2cc(NC(=O)C3CCCO3)ccc21 (stereo unspecified) | n | n | n | n | n | n | n
CCN(C[C@H]1N[C@@](CC)(C(=O)OC)[C@H]2C(=O)N(Cc3ccccc3)C(=O)[C@@H]12)S(=O)(=O)c1ccc(OC)cc1 | n | n | n | n | n | n | n
CC(C)CCNC(=O)C(Cc1ccccc1)NS(=O)(=O)c1ccc2c(c1)c(=O)n(C)c(=O)n2C (stereo unspecified) | + | n | n | n | n | n | n
COc1ccc(S(=O)(=O)Nc2ccc3c(c2)C(=O)N([C@H](C)CO)C[C@H](C)[C@H](CN(C)C(=O)Nc2ccc(C(F)(F)F)cc2)OCCCC[C@@H](C)O3)cc1 | x | x | x | n | x | x | x
Cc1cc(C)c(C#N)c(SCC(O)CS(=O)(=O)Cc2ccccc2)n1 (stereo unspecified) | n | n | n | n | n | n | n
C[C@@H]1CCCCO[C@@H](CN(C)CC2CCCCC2)[C@H](C)CN([C@H](C)CO)C(=O)c2cc(NS(=O)(=O)c3ccc(F)cc3)ccc2O1 | x | x | x | n | x | x | x
COc1ccccc1-n1cnc2cc(NC(=O)c3ccco3)ccc21 | + | n | n | n | n | n | n
CN1CCN(S(=O)(=O)c2cccc(C(=O)Nc3ccccc3N3CCCCC3)c2)CC1 | n | n | n | x | n | n | n
O=[N+]([O-])c1cccc(NC(=S)N2CCc3ccccc32)c1 | n | n | n | n | n | n | n
O=C1COc2ccc3ccccc3c21 | n | n | n | n | n | n | n
CC(C)(CN1CCCC1)NS(=O)(=O)c1ccccc1 | n | n | n | n | n | n | n
CCCNC(=O)Nc1ccc2c(c1)OC[C@@H](C)N(C(=O)C1CC1)C[C@H](C)[C@@H](OC)CN(C)C2=O | x | x | x | n | x | x | x
CCc1ccc(S(=O)(=O)N2CC(=O)Nc3ccccc32)cc1 | n | n | n | n | n | x | x
CN1C(=O)c2cc(NC(=O)c3ccc(F)cc3)ccc2OC[C@H]2O[C@H](CC(=O)N3CCOCC3)CC[C@H]21 | x | x | x | n | x | x | x
COc1ccc(S(=O)(=O)Nc2ccc3c(c2)C(=O)N([C@@H](C)CO)C[C@H](C)[C@H](CN(C)Cc2ccc(C(=O)Nc4ccccc4N)cc2)O3)cc1 | x | x | x | n | x | x | x
COc1cc(O)oc1C=Nc1ccccc1 | + | n | n | n | n | n | n
CCOC(=O)c1ccccc1NS(=O)(=O)c1ccccc1F | + | n | n | n | n | n | n
CCCNC(=O)C[C@H]1C[C@H]2c3cc(NC(=O)Nc4ccccc4)ccc3O[C@H]2[C@@H](CO)O1 | x | x | x | n | x | x | x
Cc1n[nH]c(C)c1N1C(=O)c2cccc3c(Br)ccc(c23)C1=O | n | n | n | n | n | n | n
